High-throughput results from PubChem BioAssay.
The entries come from a sample that favours hits as a whole.
Pf Dd2 inh – inhibitors of Plasmodium falciparum Dd2 growth. Potency, µM (series often up to 28.9 µM), actives largely listed as inhibitors. AID 1347417. P. falciparum Dd2 growth, SYBR Green, 72 h. hit rate 4.3% among 120,000; active means well fitted inhibition curve with a large enough effect; further: nearly all actives have a fitted effect of over 65% in size
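Readout: SYBR Green fluorescence, 485 nm excitation, 535 nm emission, after ~16 h lysis at 37C. Before that, Dd2-infected red cells (2.5% hematocrit) grew 72 h with compound, 29 uM top final concentration.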
Each line names hits and unclear results; the compound was inactive in the other large screens.

CN1C[C@@H](NC(=O)Nc2ccc(Cl)cc2)C[C@H]1c1nc(-c2ccc(F)cc2)no1	Pf Dd2 inh 14µM
O=C1NC(=NC2CCCCC2)C2(CCN(Cc3cccnc3)CC2)N1c1cc(F)cc(F)c1	none
Cc1cccc(NC(=O)CSc2nc3c([nH]c4ccccc43)c(=O)n2C)c1C	none
O=C1CC2(CCN(C(=O)c3ccccn3)C2)Nc2ccccc2N1 (stereo unspecified)	none
Cc1oc(-c2cccc(Cl)c2)nc1CN1CCC(C(=O)NCCCN2CCN(c3ccc(F)cc3)CC2)CC1	Pf Dd2 inh 5.6µM
COc1cccc(Nc2ncc(-c3cccc(N(C)C)c3)c3c2OCC3)c1	none
Cc1noc([C@@H]2CN(C(=O)c3cn[nH]c3)C[C@H]2C(N)=O)n1	none
O=C(c1cccc(-c2ncc[nH]2)c1)N1CCCC(O)(CN2CCCC2)C1 (stereo unspecified)	none
O=C(O)CCn1ncc2cc(OCC3CCN(c4ncc(F)cn4)CC3)ccc21	none
COc1ccc(CN2Cc3[nH]cnc3C[C@H]2c2nc(-c3ccc(C(F)(F)F)cc3)no2)cc1	none
CC(=O)N1CCC2(C1)C(=NC1CCCC1)NC(=O)N2c1cccnc1 (stereo unspecified)	none
COc1ccc(CNC2CN(C(=O)OC(C)(C)C)C2)cc1	none
CCOC(=O)C1CCN(C(=O)C2CCN(c3nnc(C)c4c(C)n(-c5ccccc5)nc34)CC2)CC1	Pf Dd2 inh 3.2µM
c1ccc(-c2nnc3n2CCN(Cc2cscn2)C3)cc1	none
NC(=O)c1ccc(NC(=O)C[C@H]2NC(=O)c3ccccc3NC2=O)cc1	none
COc1ccc2c(c1)-c1nc(NC(=O)c3cc(Cl)ccc3OC)sc1CC2	none
COc1cccc(OCc2nc3c(n2Cc2ccccc2)C(=O)N(Cc2cccc(Cl)c2)CCN3)c1	Pf Dd2 inh 13µM
COc1ccc(S(=O)(=O)NC[C@H]2COCc3nc4ccc(C)cc4n32)cc1	none
CC(C)c1noc(-c2cn(C3CCN(C(=O)c4ccc(Cl)cc4)C3)nn2)n1 (stereo unspecified)	none
Cc1cn2nc(C(=O)N3CCC(NC(=O)c4ccccc4C)CC3)cc2c(=O)[nH]1	none
CN(C)Cc1cn2c(=O)n(C)cc(-c3ccc(F)c(Cl)c3)c2n1	Pf Dd2 inh 2.51µM
CCCCOc1cccc(C(=O)N2CCN(CCc3ccncc3)CC2)c1	none
OC(c1ccc2c(c1)CCO2)c1nc(Nc2cccc(C(F)(F)F)c2)n[nH]1 (stereo unspecified)	none
Cc1ccccc1Nc1c2c(nc3nncn13)CCC2	none
COc1ccc(NC(=O)c2c(NC(=O)COc3ccc(Cl)cc3)sc3c2CCCCC3)cc1	Pf Dd2 inh 3.16µM
CCc1noc([C@@H]2CC(F)(F)CN2C(=O)c2ccc(F)cn2)n1	none
Cc1nn(-c2ccc(F)cc2)c(Oc2cccc(F)c2)c1CCC(=O)N1CCSCC1	Pf Dd2 inh 7.94µM
CCC(=O)N1Cc2ccccc2CC2(CCCN(Cc3ccncc3)C2)C1 (stereo unspecified)	none
CCn1c(=O)c2c(cc(C)n2C)n(CC(=O)Nc2ccccc2F)c1=O	none
Cc1noc(C)c1-c1cc2cc(C(C)C)oc2c(-c2cccc(CO)c2)n1	none
COc1ccc(-c2cc(N3CCCN(C(=O)Cc4c(F)cccc4Cl)CC3)n[nH]2)cc1	none
COCCN1C(=O)c2ccccc2C(C(=O)Nc2cc(C)ccc2OC)C12CCCCC2 (stereo unspecified)	Pf Dd2 inh 10µM
COCCN1C(=O)[C@@H]2C[C@@H](CN2C(=O)Cc2ccccc2)Oc2ccccc21	none
C=CCNC(=O)C(NC(=O)c1ccc2c(c1)OCO2)C1CCN(C(=O)c2ccc(OC)cc2)CC1 (stereo unspecified)	none
CC1=C[C@@H](CNC(=O)c2ccccc2)[C@H](C(C)C)C[C@H]1CC(=O)NCc1cccnc1	none
CN1CCCC2(CCN(C(=O)Cc3c[nH]c(=O)n(C)c3=O)C2)C1=O (stereo unspecified)	none
O=C(CCN1CCn2nc(CO)cc2C1)Nc1nnc(C2CC2)s1	none
CC(=O)C1=C(c2ccccc2)N(C(C)=O)n2c(nnc2C2CCCCC2)S1	Pf Dd2 inh 1.1µM
O=C(Cn1c(=O)oc2ccccc21)N1CCC2(CC1)NCCc1c2[nH]c2ccccc12	Pf Dd2 inh 8.9µM
CC(C)C[C@@H]1N[C@H](C(=O)NCc2ccccn2)Cc2cn(Cc3ccncc3)c3cccc1c23	none
CN(C)c1ccc(CN2CCC3(COc4ccccc4C(=O)N3)C2)cc1 (stereo unspecified)	none
C#CCN(C)Cc1nc(C2(O)CCN(C3CCC3)CC2)cs1	Pf Dd2 inh 10µM
O=C(Cc1c[nH]c2ncc(-c3cccc(OC(F)(F)F)c3)cc12)NCc1cccnc1	Pf Dd2 inh 4µM
COc1ccccc1N1CCN([C@@H]2[C@H](O)[C@H](CO)O[C@@H]2CNC(C)C)CC1	none
CCc1cccc(NC(=O)c2cc3c(=O)oc4ccc(C)cc4c3s2)c1	none
COc1ccccc1CN1CCC2(CC1)OC(=O)N(Cc1ccc(NC(C)=O)cc1)C2(C)c1ccccc1 (stereo unspecified)	Pf Dd2 inh 12.6µM
O=C(Cc1ccccc1)NCC1CN(Cc2ccncc2Cl)CC12CN(c1ccccc1)C2 (stereo unspecified)	Pf Dd2 inh 11.2µM
CCNC(=O)N1CCCC1c1noc(CCC(=O)NCC(C)C)n1 (stereo unspecified)	none
COc1ccccc1CNc1nc2ccccc2c2nc(-c3cccnc3)nn12	none
COc1cccc(-c2noc(CC3CCN(C(=O)CCCc4ccccc4)CC3)n2)c1	none
COC(=O)CNC(=O)c1cc(-c2cnccc2Cl)c2cccn2n1	none
COc1ccc2nc(N(Cc3cccnc3)C(=O)C3CCCCC3)sc2c1	Pf Dd2 inh 2.51µM
Cc1nn(C)c(C)c1CCC(=O)N1CCCC(N(C)C)CC1 (stereo unspecified)	none
CC(C)NC(=O)C[C@@H]1C[C@H]2O[C@H](CNC(=O)NC(C)C)[C@@H](O)[C@H]2O1	none
CN(Cc1ccc(F)cc1)c1ccc2ncc(Nc3ccnc(N4CCOCC4)c3)n2n1	Pf Dd2 inh 4µM
O=C(O)COCC(=O)N[C@H]1CCN2C(=O)c3cc(-c4ccccc4)ccc3NC(=O)[C@H]12	none
COc1ccc(C(=O)N2CC[C@@H]3NC(=O)[C@H]4C[C@H](NC(=O)C5CCCCC5)CN4C(=O)[C@H]32)cc1	none
O=C1NCCOCCCN(S(=O)(=O)c2ccc3c(c2)CCC3)[C@H]2CCC[C@@H]12	none
O=C(Cc1cccs1)N1CCC2(CC1)N=C(c1ccc(Cl)cc1)NO2	none
CC(C)NC(=O)Nc1ccc2c(c1)N(C)C(=O)c1ccccc1S2	none
COc1ccc(C(=O)Nc2cc(NC(=O)c3ccco3)ccc2OC)cc1Cl	none
CCOC(=O)c1ccc(NC(=O)c2cc3sccc3n2Cc2ccc(Cl)cc2)cc1	none
O=C(Nc1cccc(NC(=O)c2ccccc2F)c1)c1ccccc1	none
CCOC(=O)c1c(C)[nH]c(CCC(=O)NCCCN2CCN(c3ccc(F)cc3)CC2)c1C	none
Cc1cc(Nc2ccc(Cl)cc2C)nc(-n2nc(C)cc2C)n1	Pf Dd2 inh 3.55µM
